Data reported in publication PMC4552634, “A New Set of Chemical Starting Points with Plasmodium falciparum Transmission-Blocking Potential for Antimalarial Drug Discovery” (PLoS ONE, 2015).
Among all 13,000 compounds or so, about 3,200 (25%) showed an effect of 50% or more. The list shows a part of the results.

Tested on: P. falciparum stage V gametocytes
Parameters: BacTiter-Glo ATP luminescence viability of purified stage V gametocytes in 384-well plates, per cent inhibition versus DMSO
Settings: 48 h, 5 µM; inhibitor

| Structure (SMILES) | % Inhibition |
| --- | --- |
| CC(C)(CNC(=O)C1CCN(CCOCc2ccccc2)CC1)c1nc(-c2ccc(Cl)c(O)c2)c(-c2ccncc2)[nH]1 [TCMDC-141122] | -51.1% |
| Cc1c(CCC#N)c(NCc2ccccc2)n2c(nc3ccccc32)c1C#N [TCMDC-123759] | 74.35% |
| CCCCCCNCCOc1ccc(-c2nc(-c3ccccc3)c(-c3ccccc3)[nH]2)cc1 [TCMDC-137684] | 76.06% |
| Cc1c(CN2CCCCC2)cccc1OCCCNc1nc(NCCc2ccc(O)cc2)nc(N2CCNCC2)n1 [TCMDC-134046] | 87.79% |
| COc1cccc(CCc2c(CCNCCCCCCNCCc3ccccc3)ccc(OC)c2OC)c1 [TCMDC-132105] | 111.5% |
| COc1ccc(NCc2cccc(-c3cccc(CNCCc4ccccc4)c3)c2)cc1 [TCMDC-140485] | -4.016% |
| N#Cc1cccc(/C=C/C(=O)NC2CCC(CCN3CCc4ccc(-c5cnccn5)cc4CC3)CC2)c1 (stereo not drawn) [TCMDC-140238] | -55.93% |
| Cc1noc(C)c1-c1cccc(CNCc2ccc(-c3ccc(-c4nc5cc(C(F)(F)F)ccc5[nH]4)s3)cc2)c1.O=C(O)C(F)(F)F [TCMDC-133062] | 33.98% |
| CCN(CC)CCN(Cc1ccc(-c2ccc(C(F)(F)F)cc2)cc1)C(=O)Cn1c(CCc2cccc(F)c2F)c(C)c(=O)c2ccccc21 [TCMDC-141313] | 76.85% |
| CC1CCCC(Nc2noc(-c3sccc3Br)n2)C1 (stereo not drawn) [TCMDC-134184] | -4.566% |
| CN(Cc1ccc(-c2ccc(C(F)(F)F)cc2)cc1)C(=O)Cn1c(CCc2cccc(F)c2F)cc(=O)c2ccc(OCCCN3CCCCC3)cc21 [TCMDC-141377] | 112.1% |
| Cn1cc(C2CCN(CCCCCNC(=O)/C=C/c3ccc(Cl)c(Cl)c3)CC2)c2cc(O)ccc21 [TCMDC-139364] | -26.1% |
| Cc1cccc(Nc2nccc(NCC(O)c3cccc(C(F)(F)F)c3)n2)c1 (stereo not drawn) [TCMDC-136582] | 10% |
| Cc1ccc(-c2cc(C(=O)Nc3ccc(S(=O)(=O)N4CCOCC4)cc3)[nH]n2)c(O)c1C [TCMDC-124306] | 74.46% |
| O=C(/C=C/c1ccc(Cl)c(Cl)c1)NCCCCCN1CCC(NC(=O)Nc2ccccc2Cl)CC1 [TCMDC-135710] | -61.78% |
| O=C(COc1ccccc1)NC1CCN(c2ccnc3cc(Cl)ccc23)C1 (stereo not drawn) [TCMDC-133669] | -12.2% |
| Cc1[nH]c(C)c(-c2ccc(Oc3ccc(Cl)c(Cl)c3)cc2)c(=O)c1Br [TCMDC-137397] | 72.37% |
| COc1ccc(NC(=O)[C@H](Cc2ccccc2)Nc2cc(C)nc(NCc3ccccc3C)n2)cc1 [TCMDC-134904] | -26.59% |
| Cc1cc(CN2CCC(C(=O)Nc3ccc(-c4nc5ccccc5[nH]4)cc3)CC2)oc1C [TCMDC-124612] | -34.2% |
| c1cc(CNc2ncc(-c3ccsc3)c(-c3nccs3)n2)ccn1 [TCMDC-125371] | 35.87% |
| COc1ccc(CNCCc2cccs2)cc1-c1ccc(S(=O)(=O)NCCN2CCCC2)cc1 [TCMDC-132475] | 76.8% |
| CC(C(=O)NC1CCN(c2ccnc(Nc3ccc(F)cc3)n2)C1)c1ccc(Cl)cc1 (stereo not drawn) [TCMDC-133596] | 19.11% |
| Cc1ccc(NC(=O)NC2CCN(c3ccnc4ccccc34)C2)cc1 (stereo not drawn) [TCMDC-133576] | -20.26% |

| Structure (SMILES) | % Inhibition |
| --- | --- |
| CCCNC(=O)C1CCN(C(c2ccc(Cl)cc2)c2ccc(Cl)cc2)CC1 [TCMDC-135518] | 16.22% |
| CS(=O)(=O)c1ccc(CNCc2ccc(-c3ccc(-c4nc5cc(C(F)(F)F)ccc5[nH]4)s3)cc2)cc1.O=C(O)C(F)(F)F [TCMDC-132906] | -5.935% |
| CC[C@H]1CN2CC[C@H]1C[C@H]2[C@H](O)c1ccnc2ccc(OC)cc12 [TCMDC-123485] | -3.295% |
| CCCCNS(=O)(=O)c1ccc(NC(=O)c2cc([N+](=O)[O-])ccc2Cl)cc1 [TCMDC-124345] | 83.43% |
| CCCCCCc1c(C)[nH]c2cc(OC)ccc2c1=O [TCMDC-138010] | 73.98% |
| Cc1ccc(-c2cc(C(=O)Nc3ccc(S(=O)(=O)N(C)Cc4ccccc4)cc3)[nH]n2)c(O)c1 [TCMDC-125181] | -25.99% |
| COc1cc2nc(NCC3CCCO3)n3nc(-c4ccccc4)nc3c2cc1OC (stereo not drawn) [TCMDC-125295] | -4.624% |
| Nc1ccc(Oc2ccc(Cc3cnc(N)nc3N)cc2)cc1 [TCMDC-137904] | -3.731% |
| COc1ccc(N2C(N)=NC(N)=NC2(C)C)cc1OC [TCMDC-124282] | 18.93% |
| Clc1cc(Nc2ncnc3cc(C#C[C@H]4CCCN4)sc23)cc2[nH]c(Cc3ccccc3)nc12 [TCMDC-134519] | 58.91% |
| Cc1cc(N[C@@H](CC(C)C)C(=O)NCc2cccs2)nc(NCCc2cccs2)n1 [TCMDC-134815] | 136.3% |
| CCCCCCOc1ccc(C(=O)NCCCC2CCCN(CCCCCNC(=O)C=Cc3ccc(Cl)c(Cl)c3)C2)cc1 (stereo not drawn) [TCMDC-139581] | 50.48% |
| CC(C)[C@@H](NC(=O)NC1CCC(CCN2C3CCC2CC(OC(=O)C(CO)c2ccccc2)C3)CC1)C(O)(c1ccccc1)c1ccccc1 (stereo partly drawn) [TCMDC-136458] | 45.88% |
| COc1cc(C(F)(F)F)cc2[nH]c(CNCCCNc3nc4ccccc4[nH]3)cc12 [TCMDC-140013] | 19.83% |
| CN(C)CCCn1c(C(=O)OC(c2ccccc2)c2ccccc2)cc2cc(OCc3ccccc3)ccc21 [TCMDC-138114] | 99.58% |
| N#Cc1ccc(-c2ccc(C(=O)NCCCCN3CCC(c4cc(Br)c5c(c4O)CCCC5)CC3)cc2)cc1 [TCMDC-135238] | -99.04% |
| COc1ccc(C(=O)C2CC2CN2CC=C(c3c(C)[nH]c4ccccc34)CC2)cc1 (stereo not drawn) [TCMDC-136872] | 7.556% |
| CC(=O)N1N=C(c2ccc(F)cc2)Sc2c1nc(-c1ccccc1)n2C(C)=O [TCMDC-125192] | 62.08% |
| O=C(NC1CC1)c1cnc(N2CCC(Cc3ccccc3)CC2)c(Cl)c1 [TCMDC-134606] | 6.713% |
| COc1ccc(S(=O)(=O)N2CCC(NS(=O)(=O)c3ccc(F)cc3)CC2)cc1 [TCMDC-123512] | 11.24% |
| CCCc1ccc(NC(=O)c2cccc(CN3CCCN(Cc4cccc(C#N)c4)CC3)c2)cc1 [TCMDC-135977] | -19.91% |
| Cc1ccc(OCCCCON2C(N)=NC(N)=NC2(C)C)cc1C [TCMDC-131655] | 1.03% |
| CC(=O)Nc1ccc(OCCN(CC(C)C)c2ccc(C#N)c(C(F)(F)F)c2)c(Cl)c1 [TCMDC-137002] | 29.5% |

| Structure (SMILES) | % Inhibition |
| --- | --- |
| Cc1cccc2[nH]c(-c3ccc(-c4ccc(NC(=O)Nc5ccc(F)c(F)c5F)cc4)cc3)nc12 [TCMDC-133232] | 3.128% |
| FC(F)(F)c1ccc2[nH]c(-c3cccc(-c4cccc(CNCc5cnn(-c6ccccc6)n5)c4)c3)nc2c1.O=C(O)C(F)(F)F [TCMDC-132966] | -44.07% |
| Cl.Oc1ccccc1Nc1nc(NCc2ccco2)c2ccccc2n1 [TCMDC-124544] | -81.25% |
| CN1CCc2ccc(NC(=O)Nc3ccc(Cl)c(Cl)c3)cc2C1 [TCMDC-133728] | 0.1652% |
| O=C(NCc1ccc(F)cc1)Nc1ccc(-c2cccc(-c3nc4ccc(C(F)(F)F)cc4[nH]3)c2)cc1 [TCMDC-133298] | -50.83% |
| Brc1cc(Br)c2c(c1)C(NCCCNC1CCNc3c(Br)cc(Br)cc31)CCN2 (stereo not drawn) [TCMDC-140067] | -3.983% |
| O=C(c1ccccc1)N1COCC(CCN2CCC(N3CCCC3)CC2)(c2ccc(Cl)c(Cl)c2)C1 (stereo not drawn) [TCMDC-141760] | 43.61% |
| Cc1c(S(=O)(=O)Nc2ccc3nccc(N4CCN[C@H](C)C4)c3c2)sc2ccc(Cl)cc12 [TCMDC-139483] | -5.538% |
| COc1ccc(OC)c(C(O)CNC(C)C)c1 (stereo not drawn) [TCMDC-124281] | 22.77% |
| CC(=O)Nc1ccc(OCCN(Cc2ccccc2OC(F)(F)F)c2ccc(C(F)(F)F)c(C#N)c2)c(Cl)c1 [TCMDC-132792] | 45.86% |
| OCCc1ccc(Nc2nccc(-c3nnc4ccccn34)n2)cc1 [TCMDC-138924] | -13.1% |
| Cc1[nH]cc(Br)c(=O)c1-c1ccc(Oc2ccccc2)cc1 [TCMDC-136196] | 35.13% |
| CC(C)(C)c1cc(C(=O)N2CCC(c3ccccn3)CC2)n(Cc2ccccc2)n1 [TCMDC-133770] | -53.32% |
| CC1(C)N=C(N)N=C(N)C1c1ccc(Cl)cc1 (stereo not drawn) [TCMDC-137610] | 17.18% |
| Cc1cccc2nc(-c3ccc(-c4cccc(CN5CCC(CO)CC5)c4)s3)[nH]c12.O=C(O)C(F)(F)F [TCMDC-133122] | 24.91% |
| CNCCNCc1ccc(-c2cccc(-c3nc4ccc(C(F)(F)F)cc4[nH]3)c2)cc1 [TCMDC-132826] | 78.68% |
| O=C(Nc1cccc(Cl)c1)N(CCCn1ccnc1)Cc1csc(-c2ccc(CNCc3ccccc3)cc2)n1 [TCMDC-141796] | 19.94% |
| CCC(=Cc1cccc([N+](=O)[O-])c1)C(=O)NCC1CCN(c2nc(N)c3cc(OC)c(OC)cc3n2)CC1.Cl [TCMDC-138165] | 19.29% |
| COc1ccc2ncc(F)c(CCN3CC(O)C(CNCc4ccc5c(n4)NC(=O)CS5)C3)c2c1 (stereo not drawn) [TCMDC-136187] | 16.49% |
| COCCNCc1cccc(-c2ccccc2CN(C(=O)Nc2ccccc2)C2CCN(Cc3ccccc3)CC2)c1 [TCMDC-140579] | 41.2% |
| COC(=O)c1cccc(CNCc2cccc(-c3ccc(-c4nc5cccc(C)c5[nH]4)cc3)c2)c1.O=C(O)C(F)(F)F [TCMDC-132952] | 25.59% |
| O=C(Nc1ccc(CN2CCN(S(=O)(=O)c3ccc(Cl)s3)CC2)cc1)c1cccs1 [TCMDC-136320] | 18.17% |
| CN1CCN(CCCCNc2c3ccccc3nc3ccccc23)CC1 [TCMDC-137479] | 105.4% |
